About 83,000 compounds went through this panel and 20% of them were active in at least one assay; those are over-represented in the sample as a whole.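 Single-dose data. Exposure time 48 hours. Values below 10 considered active.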 Unmarked numbers belong to inactive results. The source made the active and inactive calls.

The experiment relates to HL-60(TB) leukemia. Put plainly: NCI-60 one-dose screen, 48 h (100 = growth as untreated, 0 = no growth, -100 = all killed). Conditions: 10 µM unless noted.
`CN(C)CCOc1cccc(-c2nc3sccn3c2-c2ccnc(S(C)(=O)=O)n2)c1`: the growth was 104%.
As for `CC(=O)N1N=C(c2ccc(Nc3nc(Nc4ccccc4)nc(Nc4ccccc4)n3)cc2)CC1c1ccccc1` (stereo unspecified), the growth was 79.3%.
In the case of `CCOC(=O)C1=C(C)NC(SCc2nnc(-c3ccc(Cl)cc3)o2)=NC1c1ccc(Br)cc1` (stereo unspecified), the growth is 22.5%.
As to `NC(N)=Nc1nc2ccccc2n2c1nc1ccccc12`, the growth is 37.7%.
Then `CN(C)c1ccc(CNCCO)cc1`, with 96.1%; and `Cc1ccc2c(C(C[N+](=O)[O-])c3ccccc3)c(-c3ccccc3)[nH]c2c1` (stereo unspecified), with -10.4% [9.5 µM] (active).
For `COc1ccc(-c2nc(SCCC(C)C)nc(N/N=C\c3ccccc3O)c2C#N)cc1`, the growth was 83.6%.
In the case of `CCCc1cc(CCC)n2nc(N)nc2n1`, the growth is 105%.
In the case of `COc1cc(/C=C2\CN(S(=O)(=O)c3ccc(C)cc3)C/C(=C\c3cc(CN4CCCC4)c(O)c(OC)c3)C2=O)cc(CN2CCCC2)c1O`, the growth is -33.6% (active).
For the compound `COc1cc2c(cc1-c1c(C)noc1C)ncc1nc(C3CCCCC3)n([C@H](C)COC(F)F)c12`, the growth is 31%.
Turning to `O=C1/C(=C/c2ccc(Cl)cc2)CN(Cc2cn(CCNc3ccnc4cc(Cl)ccc34)nn2)C/C1=C\c1ccc(Cl)cc1`, the growth is -51.5% (active).
Under `CCC1=C(c2ccc(OC)cc2)C(C)(C)Oc2c1ccc(O)c2CN1CCCC1` stands -25.4% (active).
Under `CC(C)c1cc(C(C)C)c(S(=O)(=O)Oc2ccc(NC(=O)c3ccc(Cl)cc3)cc2)c(C(C)C)c1` stands 16.9%.
Under `COc1ccc(Nc2nc(SC)nc(-c3cccc([N+](=O)[O-])c3)c2C#N)cc1` stands 112%; under `CC(=O)N1N=C(c2ccc(-n3ccc(C(F)(F)F)n3)c(F)c2)CC1c1ccc[nH]1` (stereo unspecified), 98.8%; under `Cc1cc(Cc2cc(C)cc(C(C)(C)C)c2O)c(O)c(C(C)(C)C)c1`, 59.3%.
For the compound `CCCC(C(=O)OCC)C(C)OC(=O)OCC` (stereo unspecified), the growth is 87.8%.
Then `CCC1=CCC[C@@]2(C)CCC[C@@]3(C)CCCC(C)(C)[C@]1([O-])[O+]32`, with 107%.
For `CN1CCOCCOCCOc2ccccc2NC(=O)c2nc(cnc2N)-c2ccc(cc2)S1(=O)=O`, the growth was -22.2% (active).
Regarding `COc1ccc(C(=O)/C=C/c2ccc(OCc3ccccc3)c(OC)c2)cc1OC`, the growth is 48.8%.
Under `Cc1n(Cc2ccc3ccccc3c2)cc[n+]1Cc1ccc2ccccc2c1` stands -38.1% (active); under `COc1ccccc1/C=C/C(=O)c1ccccc1`, 51.8%; under `CCn1cc2c(cc1=O)-c1nc3ccccc3c3ccnc(c13)C2=O`, 93.9%.
With `CC(=O)N(C)c1ccc([N+](=O)[O-])cc1`, the growth was 72.8%.
`C#CCOc1ccc(C2=NN(C)C3N=C(Cl)c4ncn(C)c4N23)cc1OCC#C` (stereo unspecified): the growth is 98.6%.
In the case of `CCOC(=O)c1ccc(NC(=S)P(=O)(c2ccccc2)c2ccccc2)cc1`, the growth was 80.4%.

The values are drawn from PubChem BioAssay (NCI).
